According to PubChem BioAssay (EPA / NIEHS):
The source made the active and inactive calls. How the source made its calls: active means hit-call score of the fitted dose curve at least 0.9, where 1 is the maximum; inactive means score below 0.9.

Experiments:
[1] = target: Bile acid receptor (Homo sapiens) (UniProt Q96RI1); test: ATG_IR1_CIS: Attagene CIS-FACTORIAL HepG2 Assay for human Nuclear Receptor Subfamily 1 Group H Member 4 (NR1H4), IR1 submotif (AID 2282946); conditions: IR1 reporter transcription, actives raise or lower the signal
Sequence of Bile acid receptor (Homo sapiens) (Q96RI1 whole entry, looked up): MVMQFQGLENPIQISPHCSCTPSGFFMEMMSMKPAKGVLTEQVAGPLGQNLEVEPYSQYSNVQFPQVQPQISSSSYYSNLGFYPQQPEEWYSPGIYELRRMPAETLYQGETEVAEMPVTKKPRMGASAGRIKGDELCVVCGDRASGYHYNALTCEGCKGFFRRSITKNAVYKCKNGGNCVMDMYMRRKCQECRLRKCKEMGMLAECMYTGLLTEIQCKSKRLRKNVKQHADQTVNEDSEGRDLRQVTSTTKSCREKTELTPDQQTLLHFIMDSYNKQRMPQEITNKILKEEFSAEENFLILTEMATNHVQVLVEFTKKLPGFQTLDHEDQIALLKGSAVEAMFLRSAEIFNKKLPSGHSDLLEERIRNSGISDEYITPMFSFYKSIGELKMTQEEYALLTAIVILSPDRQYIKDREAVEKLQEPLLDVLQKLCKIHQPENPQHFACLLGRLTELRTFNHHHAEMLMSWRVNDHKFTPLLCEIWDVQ
How it was run: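 Transient MRTU transfection, HepG2; 24 h dosing; RNA → RT-PCR → 6-FAM primer extension → HpaI digest → capillary electrophoresis fluorescence. Gain/loss of signal fitted relative to DMSO.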

[2] = ATG_GRE_CIS: Attagene CIS-FACTORIAL HepG2 Assay for human Glucocorticoid Response Elements (GRE) (AID 2282947); conditions: HepG2 GRE cis-reporter, Attagene multiplex mRNA; actives raise or lower the signal
How it was run: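 Following 24 h chemical exposure of transiently transfected HepG2 cells, total RNA was reverse-transcribed and reporter cDNA amplified, fluorescently labelled and sized by capillary electrophoresis. Signal gain or loss was fitted relative to DMSO vehicle.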

[3] = ATG_ISRE_CIS: Attagene CIS-FACTORIAL HepG2 Assay for human Interferon Regulatory Factor 1 (IRF1) binding to an Interferon-Stimulated Response Element (ISRE) (AID 2282948); conditions: HepG2 ISRE cis-reporter (Attagene), mRNA transcription readout; actives raise or lower the signal
How it was run: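 Cell-based cis-reporter assay; HepG2; 24 h exposure; reporter mRNA by RT-PCR plus capillary electrophoresis fluorescence; activity in either direction scored relative to DMSO.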

[4] = ATG_M_32_CIS: Attagene CIS-FACTORIAL HepG2 Assay for M32 Transcription Factor (Internal Marker) (AID 2282949); conditions: HepG2 Attagene cis-factorial M32 reporter, mRNA; actives raise or lower the signal;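 further: background control marker of the multiplexed CIS panel rather than a real target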
How it was run: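 HepG2 cells transiently transfected with multiplexed cis-regulated reporter units, dosed 24 h. Reporter mRNA quantified by RT-PCR, 6-FAM labelling, HpaI digestion and capillary electrophoresis; bidirectional fit vs DMSO.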

[5] = ATG_M_06_CIS: Attagene CIS-FACTORIAL HepG2 Assay for M06 Transcription Factor (Internal Marker) (AID 2282950); conditions: HepG2 Attagene CIS-FACTORIAL M06 internal marker reporter; actives raise or lower the signal
How it was run: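 Internal background marker within multiplexed cis-reporter HepG2 system. Cells transiently transfected, dosed 24 h; reporter mRNA measured by RT-PCR, HpaI digestion and capillary electrophoresis. Bidirectional fit relative to DMSO.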

[6] = target: Hypoxia-inducible factor 1-alpha (Homo sapiens) (UniProt Q16665); test: ATG_HIF1a_CIS: Attagene CIS-FACTORIAL HepG2 Assay for human Hypoxia Inducible Factor 1 (HIF1A) (AID 2282951); conditions: HepG2 Attagene cis-factorial HIF1a reporter transcription; actives raise or lower the signal
Sequence of Hypoxia-inducible factor 1-alpha (Homo sapiens) (Q16665 whole entry, looked up): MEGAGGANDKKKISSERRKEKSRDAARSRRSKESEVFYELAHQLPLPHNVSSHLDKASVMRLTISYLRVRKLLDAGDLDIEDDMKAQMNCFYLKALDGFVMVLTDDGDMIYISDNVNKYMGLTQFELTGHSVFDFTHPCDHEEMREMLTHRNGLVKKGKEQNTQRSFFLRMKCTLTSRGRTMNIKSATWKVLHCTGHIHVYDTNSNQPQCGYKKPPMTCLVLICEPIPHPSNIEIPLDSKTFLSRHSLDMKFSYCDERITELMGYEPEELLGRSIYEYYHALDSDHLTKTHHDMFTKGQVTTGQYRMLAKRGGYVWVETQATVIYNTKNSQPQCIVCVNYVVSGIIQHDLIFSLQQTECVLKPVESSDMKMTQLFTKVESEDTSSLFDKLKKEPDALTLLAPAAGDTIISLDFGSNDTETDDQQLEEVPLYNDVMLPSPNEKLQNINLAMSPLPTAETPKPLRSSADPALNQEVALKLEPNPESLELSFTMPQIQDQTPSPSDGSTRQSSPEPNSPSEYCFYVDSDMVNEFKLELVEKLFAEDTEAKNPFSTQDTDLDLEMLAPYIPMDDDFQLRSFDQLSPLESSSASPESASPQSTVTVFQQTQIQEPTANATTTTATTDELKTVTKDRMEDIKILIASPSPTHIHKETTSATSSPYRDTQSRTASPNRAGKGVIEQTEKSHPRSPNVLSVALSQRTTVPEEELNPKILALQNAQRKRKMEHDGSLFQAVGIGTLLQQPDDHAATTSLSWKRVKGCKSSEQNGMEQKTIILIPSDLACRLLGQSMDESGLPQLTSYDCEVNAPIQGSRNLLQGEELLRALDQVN
How it was run: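 In this multiplexed cell assay, HepG2 cells bearing transfected cis reporters are dosed for 24 h and reporter mRNA is read by RT-PCR plus capillary electrophoresis; signal increases and decreases are both scored against DMSO.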

[7] = target: Hepatocyte nuclear factor 6 (Homo sapiens) (UniProt Q9UBC0); test: ATG_HNF6_CIS: Attagene CIS-FACTORIAL HepG2 Assay for human Hepatocyte Nuclear Factor 6 (HNF6) (AID 2282952); conditions: HepG2 Attagene cis-factorial HNF6 reporter transcription; actives raise or lower the signal
Sequence of Hepatocyte nuclear factor 6 (Homo sapiens) (Q9UBC0 whole entry, looked up, the tested form may be a part): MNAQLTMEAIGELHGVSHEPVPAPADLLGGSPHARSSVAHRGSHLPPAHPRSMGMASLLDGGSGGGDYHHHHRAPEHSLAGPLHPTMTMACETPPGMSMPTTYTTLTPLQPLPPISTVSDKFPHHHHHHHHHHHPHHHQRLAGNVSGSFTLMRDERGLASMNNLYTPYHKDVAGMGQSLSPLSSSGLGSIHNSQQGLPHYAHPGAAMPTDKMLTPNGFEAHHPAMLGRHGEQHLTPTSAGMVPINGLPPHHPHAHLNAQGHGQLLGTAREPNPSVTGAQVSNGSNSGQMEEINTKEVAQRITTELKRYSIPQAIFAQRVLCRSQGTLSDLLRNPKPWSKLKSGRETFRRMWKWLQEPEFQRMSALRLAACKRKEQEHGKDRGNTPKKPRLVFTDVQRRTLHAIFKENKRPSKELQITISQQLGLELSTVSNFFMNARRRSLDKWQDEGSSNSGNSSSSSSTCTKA
How it was run: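 HepG2 cells transiently transfected with cis-element-driven multiplexed reporter units measuring endogenous transcription factor activity. After 24 h exposure, reporter mRNA quantified by RT-PCR, FAM-labelled fragments and capillary electrophoresis; bidirectional fitting versus DMSO.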

[8] = target: Heat shock factor protein 1 (Homo sapiens) (UniProt Q00613); test: ATG_HSE_CIS: Attagene CIS-FACTORIAL HepG2 Assay for human Heat Shock Transcription Factor 1 (HSE) (AID 2282953); conditions: HepG2 HSE cis-reporter, Attagene RNA transcription; actives raise or lower the signal
Sequence of Heat shock factor protein 1 (Homo sapiens) (Q00613 whole entry, looked up): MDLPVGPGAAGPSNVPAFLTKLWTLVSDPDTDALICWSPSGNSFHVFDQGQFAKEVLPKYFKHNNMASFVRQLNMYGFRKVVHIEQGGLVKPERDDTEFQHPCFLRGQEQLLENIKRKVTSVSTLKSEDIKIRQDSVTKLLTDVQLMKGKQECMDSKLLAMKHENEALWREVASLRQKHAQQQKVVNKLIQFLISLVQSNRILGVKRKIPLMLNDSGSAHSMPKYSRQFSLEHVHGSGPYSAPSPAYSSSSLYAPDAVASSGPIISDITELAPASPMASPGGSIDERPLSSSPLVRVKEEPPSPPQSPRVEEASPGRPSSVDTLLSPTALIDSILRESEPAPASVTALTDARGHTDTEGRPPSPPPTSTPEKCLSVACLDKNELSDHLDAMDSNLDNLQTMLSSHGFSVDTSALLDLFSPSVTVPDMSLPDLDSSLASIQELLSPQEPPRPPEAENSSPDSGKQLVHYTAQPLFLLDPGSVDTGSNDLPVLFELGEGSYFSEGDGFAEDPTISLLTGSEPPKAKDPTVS
How it was run: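 HepG2 cells transfected with cis-promoter reporter units sensing endogenous transcription factor activity; reporter mRNA quantified 24 h post-dose by RT-PCR and capillary electrophoresis of 6-FAM-labelled products. Bidirectional fitting against DMSO.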

[9] = ATG_MRE_CIS: Attagene CIS-FACTORIAL HepG2 Assay for human Metal Responsive Element (MRE) (AID 2282954); conditions: HepG2 MRE cis-reporter transcription, Attagene multiplex; actives raise or lower the signal
How it was run: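 Step one: transfect HepG2 with cis-regulated reporter units. Step two: dose 24 h. Step three: isolate RNA, RT-PCR, 6-FAM label, HpaI digest, capillary electrophoresis. Fit bidirectionally to DMSO.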

[10] = ATG_PBREM_CIS: Attagene CIS-FACTORIAL HepG2 Assay for human Phenobarbital-responsive Enhancer Module (PBREM) (AID 2282955); conditions: HepG2 PBREM cis-reporter, Attagene multiplexed transcription; actives raise or lower the signal
How it was run: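 After a 24 h incubation with test chemical, transfected HepG2 cells yield total RNA; reporter-specific RT-PCR products are fluorescently labelled, HpaI-digested and resolved by capillary electrophoresis against ROX size standards.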

[11] = target: Paired box protein Pax-6 (Homo sapiens) (UniProt P26367); test: ATG_Pax6_CIS: Attagene CIS-FACTORIAL HepG2 Assay for human Paired Box 6 (PAX6) (AID 2282956); conditions: HepG2 CIS-FACTORIAL PAX6 reporter transcription, RNA readout; actives raise or lower the signal
Sequence of Paired box protein Pax-6 (Homo sapiens) (P26367 whole entry, looked up): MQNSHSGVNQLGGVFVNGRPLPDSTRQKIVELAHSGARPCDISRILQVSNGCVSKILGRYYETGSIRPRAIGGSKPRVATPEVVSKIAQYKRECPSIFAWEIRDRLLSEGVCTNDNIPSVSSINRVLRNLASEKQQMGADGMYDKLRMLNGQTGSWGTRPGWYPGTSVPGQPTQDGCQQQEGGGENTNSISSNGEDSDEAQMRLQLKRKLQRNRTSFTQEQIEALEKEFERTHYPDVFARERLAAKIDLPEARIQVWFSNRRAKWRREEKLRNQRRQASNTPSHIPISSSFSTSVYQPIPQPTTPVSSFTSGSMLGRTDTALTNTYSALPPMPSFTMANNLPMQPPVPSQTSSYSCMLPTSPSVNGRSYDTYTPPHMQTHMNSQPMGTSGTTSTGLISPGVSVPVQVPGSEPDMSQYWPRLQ
How it was run: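 Multiplexed cis-reporter HepG2 system; 24 h treatment; reporter mRNA read by RT-PCR/CE fluorescence; bidirectional fit vs DMSO.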

[12] = ATG_PXRE_CIS: Attagene CIS-FACTORIAL HepG2 Assay for human Pregnane X Receptor Element (PXRE) (AID 2282957); conditions: HepG2 Attagene CIS-FACTORIAL PXRE reporter, mRNA; actives raise or lower the signal
How it was run: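 HepG2 cells transiently transfected with cis-element-driven multiplexed reporter units; after 24 h chemical exposure, reporter mRNA measured by RT-PCR, 6-FAM labelling, HpaI digestion and capillary electrophoresis. Bidirectional fitting relative to DMSO.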

[13] = ATG_PPRE_CIS: Attagene CIS-FACTORIAL HepG2 Assay for human Peroxisome Proliferator-activated Response Element (PPRE) (AID 2282958); conditions: HepG2 PPRE cis-element reporter, Attagene transcription factor profiling; actives raise or lower the signal
How it was run: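 Multiplexed reporter transcription units under cis-regulatory promoters were transfected into HepG2 cells to capture endogenous factor activity. A 24 h incubation preceded RNA isolation and fluorescent RT-PCR fragment analysis.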

[14] = ATG_RORE_CIS: Attagene CIS-FACTORIAL HepG2 Assay for human RAR-related Orphan Receptor Element (RORE) (AID 2282959); conditions: HepG2 Attagene cis-factorial RORE reporter, mRNA; actives raise or lower the signal
How it was run: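 Fluorescence intensity of reporter-specific cDNA fragments, separated by capillary electrophoresis, gives the signal. Source: HepG2 liver cells transiently transfected with cis-element reporters and exposed 24 h; DMSO-normalized bidirectional fit.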

[15] = ATG_Sox_CIS: Attagene CIS-FACTORIAL HepG2 Assay for human SRY-box transcription factor (SOX) (AID 2282960); conditions: HepG2 Attagene cis-factorial SOX reporter, mRNA; actives raise or lower the signal
How it was run: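 After 24 h of chemical treatment, transfected HepG2 reporter cells are lysed for total RNA. Transcript levels come from RT-PCR with labelled primer extension and capillary electrophoresis, analysed bidirectionally versus DMSO.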

[16] = target: Transcription factor Sp1 (Homo sapiens) (UniProt P08047); test: ATG_Sp1_CIS: Attagene CIS-FACTORIAL HepG2 Assay for human Specificity Protein 1 (Sp1) (AID 2282961); conditions: HepG2 Sp1 cis-reporter transcription, actives raise or lower the signal
Sequence of Transcription factor Sp1 (Homo sapiens) (P08047 whole entry, looked up): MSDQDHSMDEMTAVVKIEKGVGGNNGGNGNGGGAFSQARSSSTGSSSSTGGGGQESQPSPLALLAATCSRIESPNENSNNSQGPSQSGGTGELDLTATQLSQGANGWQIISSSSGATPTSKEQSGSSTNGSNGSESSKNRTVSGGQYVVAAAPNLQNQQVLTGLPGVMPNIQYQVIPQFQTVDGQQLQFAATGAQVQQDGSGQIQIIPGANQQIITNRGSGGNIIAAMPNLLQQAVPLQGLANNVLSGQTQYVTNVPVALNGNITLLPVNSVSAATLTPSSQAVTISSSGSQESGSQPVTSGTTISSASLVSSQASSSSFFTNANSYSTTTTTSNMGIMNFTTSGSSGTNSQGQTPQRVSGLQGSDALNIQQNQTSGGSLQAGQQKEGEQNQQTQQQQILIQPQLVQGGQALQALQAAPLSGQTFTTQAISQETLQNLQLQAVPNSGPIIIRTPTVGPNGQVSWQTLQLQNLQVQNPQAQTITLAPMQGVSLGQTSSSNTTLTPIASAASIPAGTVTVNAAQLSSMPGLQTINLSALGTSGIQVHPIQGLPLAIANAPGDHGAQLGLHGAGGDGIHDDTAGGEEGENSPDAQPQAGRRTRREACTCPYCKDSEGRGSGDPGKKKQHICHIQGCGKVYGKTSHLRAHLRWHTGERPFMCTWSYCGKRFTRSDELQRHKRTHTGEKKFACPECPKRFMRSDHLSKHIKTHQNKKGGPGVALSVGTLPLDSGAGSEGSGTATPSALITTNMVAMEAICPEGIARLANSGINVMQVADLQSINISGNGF
How it was run: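 Sp1-driven reporter mRNA, read as capillary electrophoresis fluorescence after RT-PCR, in transiently transfected HepG2 cells dosed for 24 h; signal change in either direction relative to DMSO.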

[17] = ATG_SREBP_CIS: Attagene CIS-FACTORIAL HepG2 Assay for human Sterol Regulatory Element Binding (SREBP) (AID 2282962); conditions: HepG2 Attagene cis-factorial SREBP reporter, mRNA; actives raise or lower the signal
How it was run: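 mRNA induction of transfected cis-promoter reporters in HepG2 cells, 24 h post-dose. Detection: RT-PCR with 6-FAM-labelled products, HpaI digest, capillary electrophoresis. DMSO served as negative control and baseline.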

[18] = ATG_TA_CIS: Attagene CIS-FACTORIAL HepG2 Assay for human TA Basal Promoter (AID 2282964); conditions: HepG2 Attagene CIS-factorial TA basal promoter reporter; actives raise or lower the signal
How it was run: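 HepG2 cells transiently transfected with multiple reporter units under cis promoter elements, reporting endogenous transcription factor activity; this endpoint tracks the TA basal promoter as background control. Reporter mRNA after 24 h dosing measured by RT-PCR/capillary electrophoresis; bidirectional fits versus DMSO.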

[19] = ATG_TCF_b_cat_CIS: Attagene CIS-FACTORIAL HepG2 Assay for human T-Cell-Factor with beta-catenin (TCF/b-cat) (AID 2282965); conditions: HepG2 TCF/beta-catenin cis-reporter transcription, actives raise or lower the signal
How it was run: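 Using capillary electrophoresis as the read-out, labelled reporter cDNA fragments from transiently transfected HepG2 were sized and quantified. Exposure lasted 24 hours; activity in either direction was referenced to DMSO.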

[20] = target: Signal transducer and activator of transcription 3 (Homo sapiens) (UniProt P40763); test: ATG_STAT3_CIS: Attagene CIS-FACTORIAL HepG2 Assay for human Signal Transducer and Activator of Transcription 3 (STAT3) (AID 2282963); conditions: HepG2, Attagene cis-factorial STAT3 reporter transcription; actives raise or lower the signal
Sequence of Signal transducer and activator of transcription 3 (Homo sapiens) (P40763 whole entry, looked up): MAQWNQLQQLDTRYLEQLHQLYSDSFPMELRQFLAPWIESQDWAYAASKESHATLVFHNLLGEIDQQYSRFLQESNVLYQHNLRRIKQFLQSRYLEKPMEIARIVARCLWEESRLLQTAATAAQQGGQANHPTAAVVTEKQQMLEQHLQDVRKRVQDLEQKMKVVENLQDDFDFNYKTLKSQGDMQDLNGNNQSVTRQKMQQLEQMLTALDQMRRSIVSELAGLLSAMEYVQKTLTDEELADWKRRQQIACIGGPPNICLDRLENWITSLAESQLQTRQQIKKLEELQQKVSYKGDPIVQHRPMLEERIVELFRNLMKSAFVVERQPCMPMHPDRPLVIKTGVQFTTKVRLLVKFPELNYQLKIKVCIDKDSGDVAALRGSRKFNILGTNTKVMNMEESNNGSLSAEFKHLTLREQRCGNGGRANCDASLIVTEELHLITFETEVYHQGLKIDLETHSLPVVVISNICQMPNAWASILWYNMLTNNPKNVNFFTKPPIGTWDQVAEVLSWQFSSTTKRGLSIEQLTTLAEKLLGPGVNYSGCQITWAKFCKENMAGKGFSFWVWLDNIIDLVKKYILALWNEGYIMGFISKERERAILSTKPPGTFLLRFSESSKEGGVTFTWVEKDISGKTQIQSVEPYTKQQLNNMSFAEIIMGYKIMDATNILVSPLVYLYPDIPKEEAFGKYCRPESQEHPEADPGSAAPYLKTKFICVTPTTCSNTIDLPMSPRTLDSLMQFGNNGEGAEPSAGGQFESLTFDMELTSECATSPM
How it was run: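 Transcript-level reporter assay. HepG2 transient MRTU transfection, 24 h exposure, fluorescence detection after RT-PCR and CE; DMSO baseline.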

O=C1CCCO1
outcome [1]: inactive
outcome [2]: inactive
outcome [3]: inactive
outcome [4]: inactive
outcome [5]: inactive
outcome [6]: inactive
outcome [7]: inactive
outcome [8]: inactive
outcome [9]: inactive
outcome [10]: inactive
outcome [11]: inactive
outcome [12]: inactive
outcome [13]: inactive
outcome [14]: inactive
outcome [15]: inactive
outcome [16]: inactive
outcome [17]: inactive
outcome [18]: inactive
outcome [19]: inactive

Nc1ccc(Cc2ccc(N)cc2)cc1
outcome [1]: inactive
outcome [2]: inactive
outcome [3]: inactive
outcome [4]: inactive
outcome [6]: inactive
outcome [7]: inactive
outcome [8]: inactive
outcome [9]: inactive
outcome [10]: inactive
outcome [11]: inactive
outcome [13]: inactive
outcome [14]: inactive
outcome [15]: inactive
outcome [16]: inactive
outcome [17]: inactive
outcome [20]: inactive
outcome [18]: inactive
outcome [19]: inactive

CC(C)COC(=O)c1ccccc1C(=O)OCC(C)C
outcome [1]: inactive
outcome [2]: inactive
AC50 [3]: 167 µM (active)
outcome [4]: inactive
outcome [5]: inactive
outcome [6]: inactive
outcome [7]: inactive
outcome [8]: inactive
AC50 [9]: 109 µM (active)
AC50 [11]: 100 µM (active)
AC50 [12]: 26.1 µM (active)
AC50 [14]: 44.3 µM (active)
outcome [15]: inactive
outcome [16]: inactive
outcome [17]: inactive
AC50 [18]: 56.4 µM (active)
outcome [19]: inactive

O=P(OCCCl)(OCCCl)OCCCl
outcome [1]: inactive
outcome [2]: inactive
outcome [3]: inactive
outcome [4]: inactive
outcome [5]: inactive
outcome [6]: inactive
outcome [7]: inactive
outcome [8]: inactive
outcome [9]: inactive
outcome [10]: inactive
outcome [11]: inactive
AC50 [12]: 43.6 µM (active)
outcome [13]: inactive
outcome [14]: inactive
outcome [15]: inactive
outcome [16]: inactive
outcome [17]: inactive
outcome [20]: inactive
outcome [18]: inactive
outcome [19]: inactive

Nc1ccc(N=Nc2ccccc2)cc1
outcome [1]: inactive
outcome [2]: inactive
AC50 [3]: 57.2 µM (active)
outcome [4]: inactive
AC50 [6]: 58.1 µM (active)
outcome [7]: inactive
outcome [8]: inactive
AC50 [9]: 67 µM (active)
AC50 [10]: 67.3 µM (active)
AC50 [11]: 47.4 µM (active)
AC50 [13]: 77.9 µM (active)
AC50 [14]: 40.7 µM (active)
outcome [15]: inactive
outcome [16]: inactive
outcome [17]: inactive
AC50 [18]: 52.2 µM (active)
AC50 [19]: 27.4 µM (active)

Clc1ccccc1Cl
outcome [1]: inactive
outcome [2]: inactive
outcome [3]: inactive
outcome [4]: inactive
outcome [6]: inactive
outcome [7]: inactive
outcome [8]: inactive
outcome [9]: inactive
outcome [10]: inactive
outcome [11]: inactive
outcome [12]: inactive
outcome [13]: inactive
outcome [14]: inactive
outcome [15]: inactive
outcome [16]: inactive
outcome [17]: inactive
outcome [18]: inactive
outcome [19]: inactive

Clc1ccc(C(c2ccc(Cl)cc2)C(Cl)(Cl)Cl)cc1
outcome [1]: inactive
outcome [2]: inactive
AC50 [3]: 62.2 µM (active)
outcome [4]: inactive
outcome [5]: inactive
outcome [6]: inactive
outcome [7]: inactive
outcome [8]: inactive
AC50 [9]: 100 µM (active)
outcome [11]: inactive
AC50 [12]: 4.13 µM (active)
outcome [13]: inactive
outcome [14]: inactive
outcome [15]: inactive
AC50 [16]: 100 µM (active)
outcome [17]: inactive
outcome [20]: inactive
outcome [18]: inactive
outcome [19]: inactive
